Measured values from PubChem BioAssay (EPA / NIEHS).
Calls of active or inactive are those of the source. Rule for the calls: active = hit-call score of the fitted dose curve at least 0.9, where 1 is the maximum; inactive = score below 0.9.

Tests used:
[1] = target: Bile acid receptor (Homo sapiens) (UniProt Q96RI1); assay: ATG_IR1_CIS: Attagene CIS-FACTORIAL HepG2 Assay for human Nuclear Receptor Subfamily 1 Group H Member 4 (NR1H4), IR1 submotif (AID 2282946); details: IR1 reporter transcription, actives raise or lower the signal
Method in brief: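 HepG2 cells transiently transfected with multiplexed cis-element reporter units read endogenous transcription factor activity. After 24 h compound exposure, reporter mRNA was quantified by RT-PCR, fluorescent labelling, HpaI digestion and capillary electrophoresis; bidirectional fitting versus DMSO baseline.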

[2] = ATG_GRE_CIS: Attagene CIS-FACTORIAL HepG2 Assay for human Glucocorticoid Response Elements (GRE) (AID 2282947); details: HepG2 GRE cis-reporter, Attagene multiplex mRNA; actives raise or lower the signal
Method in brief: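 Reporter transcripts read by RT-PCR with capillary electrophoresis fluorescence after a 24 h chemical exposure of HepG2 cells transiently transfected with multiple cis-element reporter units. Gain or loss fitted against DMSO.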

[3] = ATG_ISRE_CIS: Attagene CIS-FACTORIAL HepG2 Assay for human Interferon Regulatory Factor 1 (IRF1) binding to an Interferon-Stimulated Response Element (ISRE) (AID 2282948); details: HepG2 ISRE cis-reporter (Attagene), mRNA transcription readout; actives raise or lower the signal
Method in brief: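 Endogenous transcription factor activity read as reporter transcript abundance via RT-PCR and capillary electrophoresis. HepG2 cells transiently transfected, 24 h chemical exposure. Gain or loss fitted against DMSO baseline.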

[4] = ATG_M_32_CIS: Attagene CIS-FACTORIAL HepG2 Assay for M32 Transcription Factor (Internal Marker) (AID 2282949); details: HepG2 Attagene cis-factorial M32 reporter, mRNA; actives raise or lower the signal;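 note: background control marker of the multiplexed CIS panel rather than a real target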
Method in brief: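 HepG2 transfectants (cis-regulated reporter transcription units) dosed 24 h. Reporter mRNA by RT-PCR plus CE, analysed as gain or loss relative to DMSO.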

[5] = ATG_M_06_CIS: Attagene CIS-FACTORIAL HepG2 Assay for M06 Transcription Factor (Internal Marker) (AID 2282950); details: HepG2 Attagene CIS-FACTORIAL M06 internal marker reporter; actives raise or lower the signal
Method in brief: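 Serves as a background control readout. Transfected HepG2 exposed to compounds for 24 h, then reporter transcripts quantified by fluorescent RT-PCR and capillary electrophoresis. Both directions fitted against DMSO baseline.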

[6] = target: Hypoxia-inducible factor 1-alpha (Homo sapiens) (UniProt Q16665); assay: ATG_HIF1a_CIS: Attagene CIS-FACTORIAL HepG2 Assay for human Hypoxia Inducible Factor 1 (HIF1A) (AID 2282951); details: HepG2 Attagene cis-factorial HIF1a reporter transcription; actives raise or lower the signal
Method in brief: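 Fluorescence intensity of capillary-separated, 6-FAM-labelled reporter amplicons gives mRNA induction in HepG2 cells carrying transfected cis-promoter reporter units; cells exposed 24 h, responses fitted up or down from DMSO.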

[7] = target: Hepatocyte nuclear factor 6 (Homo sapiens) (UniProt Q9UBC0); assay: ATG_HNF6_CIS: Attagene CIS-FACTORIAL HepG2 Assay for human Hepatocyte Nuclear Factor 6 (HNF6) (AID 2282952); details: HepG2 Attagene cis-factorial HNF6 reporter transcription; actives raise or lower the signal
Method in brief: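 Readout: fluorescent reporter-transcript fragments resolved by capillary electrophoresis after RT-PCR, reflecting endogenous factor activity in transfected HepG2. Exposure 24 h. Gain or loss of signal fitted bidirectionally against DMSO.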

[8] = target: Heat shock factor protein 1 (Homo sapiens) (UniProt Q00613); assay: ATG_HSE_CIS: Attagene CIS-FACTORIAL HepG2 Assay for human Heat Shock Transcription Factor 1 (HSE) (AID 2282953); details: HepG2 HSE cis-reporter, Attagene RNA transcription; actives raise or lower the signal
Method in brief: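 Endogenous transcription factor activity in transiently transfected HepG2, read as reporter mRNA by RT-PCR with fluorescent capillary electrophoresis after 24 h. Gain or loss of signal fitted versus DMSO baseline.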

[9] = ATG_MRE_CIS: Attagene CIS-FACTORIAL HepG2 Assay for human Metal Responsive Element (MRE) (AID 2282954); details: HepG2 MRE cis-reporter transcription, Attagene multiplex; actives raise or lower the signal
Method in brief: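 Endogenous MRE-dependent transcription read as reporter mRNA in transiently transfected human HepG2 cells at 24 h. RNA reverse-transcribed, PCR-amplified, labelled and resolved by capillary electrophoresis; gain or loss relative to DMSO.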

[10] = target: Paired box protein Pax-6 (Homo sapiens) (UniProt P26367); assay: ATG_Pax6_CIS: Attagene CIS-FACTORIAL HepG2 Assay for human Paired Box 6 (PAX6) (AID 2282956); details: HepG2 CIS-FACTORIAL PAX6 reporter transcription, RNA readout; actives raise or lower the signal
Method in brief: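 Read-out is reporter transcript level, measured by RT-PCR with fluorescent primer extension and capillary electrophoresis after 24 h dosing of transfected HepG2 cells. Activity in either direction fitted relative to DMSO control.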

[11] = ATG_PXRE_CIS: Attagene CIS-FACTORIAL HepG2 Assay for human Pregnane X Receptor Element (PXRE) (AID 2282957); details: HepG2 Attagene CIS-FACTORIAL PXRE reporter, mRNA; actives raise or lower the signal
Method in brief: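 Read-out: fluorescence of reporter-specific RT-PCR products resolved by capillary electrophoresis, fitted bidirectionally relative to DMSO. Human HepG2 liver cells carried transfected cis-promoter reporter units and were exposed to chemicals for 24 h.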

[12] = ATG_PPRE_CIS: Attagene CIS-FACTORIAL HepG2 Assay for human Peroxisome Proliferator-activated Response Element (PPRE) (AID 2282958); details: HepG2 PPRE cis-element reporter, Attagene transcription factor profiling; actives raise or lower the signal
Method in brief: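 In this cell-based multiplex, a PPRE cis element drives a reporter sequence in transiently transfected HepG2 cells. Following 24 h treatment, labeled cDNA amplicons are sized and quantified by capillary electrophoresis, with DMSO defining baseline.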

[13] = ATG_RORE_CIS: Attagene CIS-FACTORIAL HepG2 Assay for human RAR-related Orphan Receptor Element (RORE) (AID 2282959); details: HepG2 Attagene cis-factorial RORE reporter, mRNA; actives raise or lower the signal
Method in brief: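 Endogenous factor activity at a cis response element is read as reporter transcript levels in HepG2 cells, 24 h post-dose. Transcripts are quantified by RT-PCR with capillary electrophoresis, and data fitted in both directions against DMSO.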

[14] = ATG_Sox_CIS: Attagene CIS-FACTORIAL HepG2 Assay for human SRY-box transcription factor (SOX) (AID 2282960); details: HepG2 Attagene cis-factorial SOX reporter, mRNA; actives raise or lower the signal
Method in brief: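 Measures mRNA induction of a SOX1-associated reporter in HepG2 after 24 h dosing. Fluorescently labelled RT-PCR fragments are separated by capillary electrophoresis, and gain or loss relative to DMSO control is fitted.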

[15] = target: Transcription factor Sp1 (Homo sapiens) (UniProt P08047); assay: ATG_Sp1_CIS: Attagene CIS-FACTORIAL HepG2 Assay for human Specificity Protein 1 (Sp1) (AID 2282961); details: HepG2 Sp1 cis-reporter transcription, actives raise or lower the signal
Method in brief: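 Cells: HepG2, transiently transfected with cis-regulated multiplexed reporters. Exposure: 24 h. Detection: reporter transcripts amplified, fluorescently labeled, restriction-digested and sized by capillary electrophoresis. Analysis: bidirectional fit relative to DMSO.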

[16] = ATG_SREBP_CIS: Attagene CIS-FACTORIAL HepG2 Assay for human Sterol Regulatory Element Binding (SREBP) (AID 2282962); details: HepG2 Attagene cis-factorial SREBP reporter, mRNA; actives raise or lower the signal
Method in brief: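 Endogenous SREBP activity read as cis-element-driven reporter transcript in transiently transfected HepG2, 24 h post-dosing; quantified via RT-PCR plus capillary electrophoresis of fluorescent fragments. Gain or loss of signal fitted relative to DMSO baseline.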

[17] = target: Signal transducer and activator of transcription 3 (Homo sapiens) (UniProt P40763); assay: ATG_STAT3_CIS: Attagene CIS-FACTORIAL HepG2 Assay for human Signal Transducer and Activator of Transcription 3 (STAT3) (AID 2282963); details: HepG2, Attagene cis-factorial STAT3 reporter transcription; actives raise or lower the signal
Method in brief: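 Readout is reporter transcript quantified by RT-PCR and capillary electrophoresis, with 6-FAM primer extension and HpaI digestion. Total RNA is taken 24 h after dosing transiently transfected HepG2 carrying cis-regulated reporter units. Bidirectional fit against DMSO.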

[18] = ATG_TA_CIS: Attagene CIS-FACTORIAL HepG2 Assay for human TA Basal Promoter (AID 2282964); details: HepG2 Attagene CIS-factorial TA basal promoter reporter; actives raise or lower the signal
Method in brief: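 Background-control readout: TA basal promoter reporter mRNA, fitted in both directions relative to DMSO. Measured by RT-PCR and capillary electrophoresis 24 hours after treating HepG2 human liver cells transiently carrying multiplexed cis-regulated reporter constructs.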

[19] = ATG_PBREM_CIS: Attagene CIS-FACTORIAL HepG2 Assay for human Phenobarbital-responsive Enhancer Module (PBREM) (AID 2282955); details: HepG2 PBREM cis-reporter, Attagene multiplexed transcription; actives raise or lower the signal
Method in brief: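 Cells were transfected with cis-element reporter units and treated for 24 h, after which RNA was extracted and reporter transcripts measured by RT-PCR and capillary electrophoresis.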

Measured: AC50

Chain of Transcription factor Sp1 (Homo sapiens) (P08047 whole entry, looked up): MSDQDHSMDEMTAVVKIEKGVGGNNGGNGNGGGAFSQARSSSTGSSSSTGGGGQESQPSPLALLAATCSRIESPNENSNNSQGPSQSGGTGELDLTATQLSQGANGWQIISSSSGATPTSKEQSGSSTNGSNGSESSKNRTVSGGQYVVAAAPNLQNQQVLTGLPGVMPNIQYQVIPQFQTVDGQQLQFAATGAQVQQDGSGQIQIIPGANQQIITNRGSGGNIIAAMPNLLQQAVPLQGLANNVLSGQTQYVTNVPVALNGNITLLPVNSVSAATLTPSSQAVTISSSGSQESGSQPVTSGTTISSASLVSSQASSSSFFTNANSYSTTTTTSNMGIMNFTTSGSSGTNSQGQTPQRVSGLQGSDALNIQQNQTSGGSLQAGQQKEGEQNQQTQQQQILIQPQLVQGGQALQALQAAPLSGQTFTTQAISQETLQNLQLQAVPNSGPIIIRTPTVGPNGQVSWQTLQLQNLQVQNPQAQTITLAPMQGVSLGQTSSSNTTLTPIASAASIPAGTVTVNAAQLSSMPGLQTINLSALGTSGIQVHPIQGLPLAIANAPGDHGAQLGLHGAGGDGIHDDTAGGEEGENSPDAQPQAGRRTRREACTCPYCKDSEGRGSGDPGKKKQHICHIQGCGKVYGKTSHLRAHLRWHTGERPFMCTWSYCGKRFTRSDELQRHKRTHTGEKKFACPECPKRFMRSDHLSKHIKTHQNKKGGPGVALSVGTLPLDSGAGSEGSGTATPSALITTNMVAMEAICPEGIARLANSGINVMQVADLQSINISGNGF
Chain of Paired box protein Pax-6 (Homo sapiens) (P26367 whole entry, looked up): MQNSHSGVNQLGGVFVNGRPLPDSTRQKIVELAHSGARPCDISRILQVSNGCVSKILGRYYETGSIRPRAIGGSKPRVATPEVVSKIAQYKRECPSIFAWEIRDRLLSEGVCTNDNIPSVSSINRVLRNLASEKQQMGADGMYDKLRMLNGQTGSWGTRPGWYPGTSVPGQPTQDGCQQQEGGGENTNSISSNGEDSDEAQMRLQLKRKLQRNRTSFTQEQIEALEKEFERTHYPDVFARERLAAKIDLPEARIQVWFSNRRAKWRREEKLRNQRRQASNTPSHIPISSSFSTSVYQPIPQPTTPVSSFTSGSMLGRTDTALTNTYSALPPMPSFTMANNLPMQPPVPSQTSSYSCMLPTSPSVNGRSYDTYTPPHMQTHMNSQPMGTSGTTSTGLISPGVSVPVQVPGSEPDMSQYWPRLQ
Chain of Hypoxia-inducible factor 1-alpha (Homo sapiens) (Q16665 whole entry, looked up): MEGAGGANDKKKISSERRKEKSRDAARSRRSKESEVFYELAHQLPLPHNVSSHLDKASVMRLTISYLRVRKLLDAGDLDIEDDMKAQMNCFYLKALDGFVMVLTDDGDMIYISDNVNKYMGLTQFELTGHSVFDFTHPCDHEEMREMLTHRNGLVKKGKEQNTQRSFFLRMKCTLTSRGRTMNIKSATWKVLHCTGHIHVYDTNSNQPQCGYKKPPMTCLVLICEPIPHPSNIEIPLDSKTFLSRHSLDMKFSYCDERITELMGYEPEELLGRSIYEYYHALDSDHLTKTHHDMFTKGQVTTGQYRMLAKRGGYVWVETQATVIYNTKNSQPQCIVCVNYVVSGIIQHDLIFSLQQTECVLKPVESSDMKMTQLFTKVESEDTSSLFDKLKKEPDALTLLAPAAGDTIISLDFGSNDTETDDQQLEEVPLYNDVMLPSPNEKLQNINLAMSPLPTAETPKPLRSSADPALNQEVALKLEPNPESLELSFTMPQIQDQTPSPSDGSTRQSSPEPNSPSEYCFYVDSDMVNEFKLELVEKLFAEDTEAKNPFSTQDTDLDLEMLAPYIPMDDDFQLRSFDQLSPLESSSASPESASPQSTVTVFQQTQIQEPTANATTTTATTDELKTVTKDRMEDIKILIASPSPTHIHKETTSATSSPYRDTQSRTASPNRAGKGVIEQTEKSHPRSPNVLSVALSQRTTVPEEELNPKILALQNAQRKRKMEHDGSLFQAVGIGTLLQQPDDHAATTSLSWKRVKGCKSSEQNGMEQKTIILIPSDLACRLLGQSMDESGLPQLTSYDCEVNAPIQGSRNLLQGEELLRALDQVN
Chain of Hepatocyte nuclear factor 6 (Homo sapiens) (Q9UBC0 whole entry, looked up, the tested form may be a part): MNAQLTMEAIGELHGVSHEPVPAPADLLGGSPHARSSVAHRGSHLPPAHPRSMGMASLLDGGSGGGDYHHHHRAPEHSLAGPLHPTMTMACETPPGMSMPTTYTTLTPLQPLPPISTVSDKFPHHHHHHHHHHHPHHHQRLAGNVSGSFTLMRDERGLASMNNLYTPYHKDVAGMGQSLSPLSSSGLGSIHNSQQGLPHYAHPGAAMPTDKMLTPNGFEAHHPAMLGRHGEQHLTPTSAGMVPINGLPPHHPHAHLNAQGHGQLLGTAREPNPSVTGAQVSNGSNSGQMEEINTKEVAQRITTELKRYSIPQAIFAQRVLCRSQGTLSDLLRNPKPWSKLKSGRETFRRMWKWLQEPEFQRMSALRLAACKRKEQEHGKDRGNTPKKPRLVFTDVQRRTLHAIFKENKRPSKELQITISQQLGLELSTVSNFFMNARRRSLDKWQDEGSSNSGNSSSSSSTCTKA
Chain of Bile acid receptor (Homo sapiens) (Q96RI1 whole entry, looked up): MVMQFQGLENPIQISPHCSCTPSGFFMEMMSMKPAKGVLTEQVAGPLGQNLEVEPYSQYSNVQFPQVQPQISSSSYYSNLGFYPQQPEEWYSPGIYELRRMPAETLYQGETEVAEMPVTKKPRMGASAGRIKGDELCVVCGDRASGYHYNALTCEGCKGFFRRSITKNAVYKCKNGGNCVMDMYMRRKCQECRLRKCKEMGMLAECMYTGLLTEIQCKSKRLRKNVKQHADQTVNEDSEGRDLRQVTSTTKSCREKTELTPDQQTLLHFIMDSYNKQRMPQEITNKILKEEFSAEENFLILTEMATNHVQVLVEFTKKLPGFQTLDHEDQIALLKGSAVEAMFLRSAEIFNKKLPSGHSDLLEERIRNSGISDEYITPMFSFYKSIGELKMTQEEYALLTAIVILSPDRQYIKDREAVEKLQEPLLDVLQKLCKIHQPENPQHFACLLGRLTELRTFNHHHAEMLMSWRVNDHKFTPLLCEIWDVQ
Chain of Signal transducer and activator of transcription 3 (Homo sapiens) (P40763 whole entry, looked up): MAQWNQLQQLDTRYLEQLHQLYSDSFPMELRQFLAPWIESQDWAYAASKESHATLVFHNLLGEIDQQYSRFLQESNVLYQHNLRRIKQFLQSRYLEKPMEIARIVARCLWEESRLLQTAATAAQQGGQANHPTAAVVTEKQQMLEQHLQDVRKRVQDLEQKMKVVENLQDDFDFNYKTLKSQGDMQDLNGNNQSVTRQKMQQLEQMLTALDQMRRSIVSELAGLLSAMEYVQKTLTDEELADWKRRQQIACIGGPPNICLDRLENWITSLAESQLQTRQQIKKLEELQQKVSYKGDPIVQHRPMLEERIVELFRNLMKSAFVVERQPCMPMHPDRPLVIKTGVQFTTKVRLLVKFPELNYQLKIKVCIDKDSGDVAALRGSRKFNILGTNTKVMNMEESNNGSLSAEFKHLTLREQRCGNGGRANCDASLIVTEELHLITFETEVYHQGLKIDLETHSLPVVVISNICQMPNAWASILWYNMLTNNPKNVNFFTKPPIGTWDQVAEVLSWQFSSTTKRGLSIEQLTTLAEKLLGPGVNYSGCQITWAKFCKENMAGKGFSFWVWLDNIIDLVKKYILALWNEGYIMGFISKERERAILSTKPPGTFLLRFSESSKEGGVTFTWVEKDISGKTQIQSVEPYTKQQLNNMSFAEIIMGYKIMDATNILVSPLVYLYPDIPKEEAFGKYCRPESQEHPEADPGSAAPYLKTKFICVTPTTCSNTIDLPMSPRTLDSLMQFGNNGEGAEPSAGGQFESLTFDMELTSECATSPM
Chain of Heat shock factor protein 1 (Homo sapiens) (Q00613 whole entry, looked up): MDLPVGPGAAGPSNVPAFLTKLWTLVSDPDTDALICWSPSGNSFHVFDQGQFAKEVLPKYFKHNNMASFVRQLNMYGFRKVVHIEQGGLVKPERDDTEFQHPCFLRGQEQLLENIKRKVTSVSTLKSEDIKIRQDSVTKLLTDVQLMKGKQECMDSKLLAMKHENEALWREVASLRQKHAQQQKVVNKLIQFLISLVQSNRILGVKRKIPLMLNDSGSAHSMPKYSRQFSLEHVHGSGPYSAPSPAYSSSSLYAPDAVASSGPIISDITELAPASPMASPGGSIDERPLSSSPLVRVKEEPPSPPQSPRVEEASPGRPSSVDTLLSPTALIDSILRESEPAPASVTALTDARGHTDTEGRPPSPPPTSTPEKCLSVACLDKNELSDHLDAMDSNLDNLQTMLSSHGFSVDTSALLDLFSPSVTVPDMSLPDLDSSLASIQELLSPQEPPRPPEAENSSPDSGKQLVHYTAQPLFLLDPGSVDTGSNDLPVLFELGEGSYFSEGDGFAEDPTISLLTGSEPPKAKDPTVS

CCCCNc1ccccc1
inactive: [1] | [2] | [3] | [4] | [5] | [6] | [7] | [8] | [9] | [10] | [12] | [13] | [14] | [15] | [16] | [17] | [18]
active: [11] 100 µM

FC(F)(F)C(F)(F)C(F)(F)C(F)(F)C(F)(F)CCI
inactive: [1] | [2] | [3] | [4] | [5] | [6] | [7] | [8] | [9] | [10] | [12] | [13] | [14] | [15] | [16] | [17] | [18]
active: [11] 39.9 µM

OCCCC(F)(F)C(F)(F)C(F)(F)F
inactive: [1] | [2] | [3] | [4] | [5] | [6] | [7] | [8] | [9] | [10] | [11] | [12] | [13] | [14] | [15] | [16] | [17] | [18]

Nc1ccc([N+](=O)[O-])cc1O
inactive: [1] | [2] | [3] | [4] | [5] | [7] | [8] | [9] | [10] | [11] | [12] | [13] | [14] | [15] | [16] | [17]
active: [6] 31 µM

O=C(O)C(F)(F)C(F)(F)C(F)(F)C(F)(F)C(F)(F)C(F)(F)C(F)(F)C(F)(F)C(F)(F)C(F)F
active: [3] 27.1 µM | [9] 25.3 µM | [11] 18.8 µM | [12] 9.33 µM
inactive: [1] | [2] | [4] | [5] | [6] | [7] | [8] | [10] | [13] | [14] | [15] | [16] | [17] | [18]

CCCCCCCCCCCCCCCC[N+](C)(C)Cc1ccccc1
active: [1] 10.2 µM | [3] 47.6 µM | [8] 24.5 µM | [15] 132 µM
inactive: [2] | [4] | [5] | [6] | [7] | [9] | [19] | [10] | [11] | [12] | [13] | [14] | [16] | [17]

Oc1ccc(Nc2ccccc2)cc1
inactive: [1] | [2] | [3] | [4] | [5] | [6] | [7] | [10] | [12] | [14] | [15] | [16] | [17]
active: [8] 168 µM | [9] 61.1 µM | [11] 21.9 µM | [13] 74.6 µM | [18] 58.1 µM

CCCCCCCOC(=O)c1ccccc1C(=O)OCCCCCCC
active: [11] 5.36 µM
inactive: [1] | [2] | [3] | [4] | [5] | [6] | [7] | [8] | [9] | [10] | [12] | [13] | [14] | [15] | [16] | [17]

C(=C(c1ccccc1)c1ccccc1)c1ccccc1
active: [11] 4.4 µM
inactive: [1] | [2] | [3] | [4] | [5] | [6] | [7] | [8] | [9] | [10] | [12] | [13] | [14] | [15] | [16] | [17] | [18]

c1ccc(B(c2ccccc2)c2ccccc2)cc1
active: [6] 58.4 µM | [9] 51.6 µM | [11] 5.22 µM | [13] 71.5 µM
inactive: [1] | [2] | [3] | [4] | [5] | [7] | [8] | [19] | [10] | [12] | [14] | [15] | [16] | [17] | [18]

O=C(C=Cc1ccccc1)OCC=Cc1ccccc1
active: [11] 15.9 µM
inactive: [1] | [2] | [3] | [4] | [5] | [6] | [7] | [8] | [9] | [19] | [10] | [12] | [13] | [14] | [15] | [16] | [17] | [18]

N=C(N)C(F)(F)C(F)(F)C(F)(F)C(F)(F)C(F)(F)C(F)(F)C(F)(F)F
inactive: [1] | [2] | [3] | [4] | [5] | [7] | [8] | [9] | [10] | [11] | [12] | [13] | [14] | [15] | [16] | [17]
active: [6] 242 µM
